The text below walks through data of PubChem BioAssay (EPA / NIEHS).

What is called AC50 is the concentration giving half of the maximal activity seen.

Structures are written as SMILES. Values joined by “and” are separate entries in the source; they are usually repeats but may differ in a detail not shown here. Equal values may be shown once. Some compounds were tested as several samples or in several runs, with calls that do not always agree. Active and inactive are the calls of the source. How the source made its calls: active means hit-call score of the fitted dose curve at least 0.9, where 1 is the maximum; inactive means score below 0.9.

The nature of the assay: BSK_BT_PBMCCytotoxicity: PBMC Cytotoxicity Assessment in the BioMAP Diversity Plus: BT Assay (AID 2284225). Conditions: primary human B cells with PBMC. As to the method:
BSK_BT is a cell-based, multiplexed-readout assay that uses B cell and peripheral blood mononuclear cells, a human vascular primary cell co-culture, with measurements taken at 24 hours after chemical dosing in a microplate: 96-well plate.BSK_BT_PBMCCytotoxicity is an assay component measured in the BSK_BT assay. It measures dehydrogenase activity, a form of viability reporter, as detected with fluorescence intensity signals by Alamar Blue Reduction technology.Data from the assay component BSK_BT_PBMCCytotoxicity was analyzed at the endpoint, BSK_BT_PBMCCytotoxicity, in the positive analysis fitting direction relative to DMSO as the negative control and baseline of activity. Using a type of viability reporter, gain or loss-of-signal activity can be used to understand cellular changes in viability. To generalize the intended target to other relatable targets, this assay endpoint is annotated to the 'cell cycle' intended target family, where the subfamily is 'cytotoxicity'.
The levels of cell surface (or secreted, indicated by the prefix "s") biomarker endpoints were measured by ELISA. Overt cytotoxicity to cells in confluent adherent cultures (all systems other than the BT system) was assessed by measuring total protein levels using sulforhodamine B (SRB) staining in parallel cultures at the time of biomarker measurements, indicated as SRB endpoints. For proliferation assays for adherent cell types, individual cell types are cultured at sub-confluence and relative cell numbers quantified by SRB staining at time points optimized for each system (48 h: 3C and CASM3C systems; 72 h: BT and HDF3CGF systems; 96 h: SAg system). SRB was performed by staining cells with 0.1% SRB after fixation with 10% TCA and reading wells at 560 nm.Viability and proliferation of PBMC (T cells) was quantified by Alamar Blue reduction for the SAg and BT systems. For PBMC viability (referred to as PBMC Cytotoxicity within the assay endpoint names), cells were plated (75,000/well in a 96-well plate) and then chemical samples added for 1 h before addition of activators, SEB and TSST-1 (20 ng/mL final concentration each). Cells were incubated for 90 h. Then, Alamar Blue (20 uL/well) (Invitrogen, Cat DAL1100) was added for 6 h, and the plates were read with a fluorescence microplate reader at 546/580 nm (excitation/emission). For PBMC proliferation, cells were plated and activated as above but incubated for only 16 h prior to addition of Alamar Blue. Plates were read after 6 h.
As to `OCCCC(F)(F)C(F)(F)C(F)(F)C(F)(F)C(F)(F)C(F)(F)C(F)(F)C(F)(F)F`, the AC50 was 46.4 µM (active) and 23.2 µM (active).

Take `C[C@]12CC[C@H]3C(=CCc4cc(O)ccc43)[C@@H]1CCC2=O`: the outcome was inactive.

As to `OC(O)C(F)(F)C(F)(F)F`, the outcome was inactive.

As to `CCN(CC)c1ccc(C=O)cc1`, the outcome was inactive.

Consider `Nc1cc([N+](=O)[O-])cc(Cl)c1O`, for which the outcome was inactive.

In the case of `Cc1cc(C)c(O)c(C(C)(C)C)c1`, the result was inactive.

For `O=C1C=CC(=O)N1c1ccc(Cc2ccc(N3C(=O)C=CC3=O)cc2)cc1`, the AC50 is 4.43 µM (active).

Take `C[Si](Cl)(Cl)CCC(F)(F)C(F)(F)C(F)(F)C(F)(F)C(F)(F)C(F)(F)F`: the outcome was inactive.

As for `CCN(CC)c1ccc2c(c1)Oc1cc(N(CC)CC)ccc1C21OC(=O)c2ccccc21`, the AC50 is 6.15 µM (active).

Regarding `O=C(O)C(F)(F)C(F)(F)C(F)(F)C(F)(F)C(F)(F)C(F)(F)C(F)F`, the result was inactive.

Take `Brc1nc2ccccc2s1`: the result was inactive.

Take `O=C(O)C(F)(F)OC(F)(F)C(F)(F)OC(F)(F)C(F)(F)OC(F)(F)F`: the AC50 is 14.8 µM (active) and the outcome was inactive.

As for `OCC(F)(F)C(F)(F)C(F)(F)CO`, the outcome was inactive.

Consider `O=C=NCc1cccc(CN=C=O)c1`, for which the result was inactive.

As to `CO[Si](C)(CCC(F)(F)C(F)(F)C(F)(F)C(F)(F)C(F)(F)C(F)(F)F)OC`, the result was inactive.

Turning to `CNS(=O)(=O)C(F)(F)C(F)(F)C(F)(F)C(F)(F)C(F)(F)C(F)(F)C(F)(F)C(F)(F)F`, the outcome was inactive.

Consider `O=C1c2c(O)ccc(Nc3ccc(CCO)cc3)c2C(=O)c2c([N+](=O)[O-])ccc(O)c21`, for which the AC50 was 20 µM (active).

With `OCC(O)CC(F)(F)C(F)(F)C(F)(F)C(F)(F)F` (stereo not given), the result was inactive.

For `NC(=O)C(F)(F)C(F)(F)C(F)(F)F`, the result was inactive.

As to `O=S(=O)(O)CCC(F)(F)C(F)(F)C(F)(F)C(F)(F)C(F)(F)C(F)(F)C(F)(F)C(F)(F)F`, the result was inactive.

As for `COC(F)(C(F)F)C(F)(F)F` (stereo not given), the result was inactive.

Turning to `O=C(F)C1(F)C(F)(F)C(F)(F)C(F)(F)C(F)(F)C1(F)F`, the outcome was inactive.

Regarding `Cc1cc(O)c(C(C)(C)C)cc1C(C)(C)C`, the AC50 is 26.5 µM (active).

As to `NS(=O)(=O)C(F)(F)C(F)(F)C(F)(F)C(F)(F)C(F)(F)C(F)(F)F`, the outcome was inactive.

On to `O=C(Cl)C(F)(F)C(F)(F)C(F)(F)C(F)(F)C(F)(F)C(F)(F)F`, for which the outcome was inactive.

As for `OCC(O)CC(F)(F)C(F)(F)C(F)(F)C(F)(F)C(F)(F)C(F)(F)C(F)(F)C(F)(F)F` (stereo not given), the result was inactive.

Take `Cc1cnccn1`: the result was inactive.

In the case of `NC(O)(C(F)(F)F)C(F)(F)F`, the outcome was inactive.

For `CC(C)CCCC(C)CCO` (stereo not given), the result was inactive.

Consider `NCC(F)(F)C(F)(F)C(F)(F)C(F)(F)C(F)(F)C(F)(F)C(F)(F)C(F)(F)F`, for which the outcome was inactive.

Turning to `OCC(F)(F)C(F)(F)C(F)(F)C(F)(F)C(F)(F)C(F)(F)C(F)(F)C(F)(F)CO`, the AC50 is 46.1 µM (active) and 47.5 µM (active).

As to `FC(F)(F)C(F)(F)C(F)(F)C(F)(F)C(F)(F)C(F)(F)CC[Si](Cl)(Cl)Cl`, the result was inactive.

Consider `OCC(F)(F)C(F)(F)C(F)(F)C(F)(F)C(F)(F)C(F)(F)CO`, for which the result was inactive.

For the compound `O=S(=O)(Cl)C(F)(F)C(F)(F)C(F)(F)C(F)(F)C(F)(F)C(F)(F)C(F)(F)C(F)(F)F`, the AC50 was 8.8 µM (active) and 16.2 µM (active).

For `FC(F)(F)C(F)(F)C(F)(F)CC1CO1` (stereo not given), the outcome was inactive.

Take `O=S(=O)(OCC(F)(F)F)C(F)(F)C(F)(F)C(F)(F)C(F)(F)F`: the AC50 was 8.88 µM (active) and the outcome was inactive.

On to `NCC(F)(F)C(F)(F)C(F)(F)C(F)(F)C(F)(F)C(F)(F)F`, for which the result was inactive.

As to `CCOC(=O)CC(=O)C(F)(F)C(F)(F)F`, the result was inactive.
